We go through 41 molecules from ChEMBL document CHEMBL4888484, “Replenishing the malaria drug discovery pipeline: Screening and hit evaluation of the MMV Hit Generation Library 1 (HGL1) against asexual blood stage Plasmodium falciparum ,using a nano luciferase reporter read-out” (2022).

In general, % Inhibition refers to the drop in the measured response relative to a control, in per cent.

The campaign covered roughly 150,000 compounds. About 540 (0.36%) showed an effect of 50% or more. Many of the other results were omitted from the sample, so strong results are more common in it than they were.

This test deals with Plasmodium falciparum. In words: Primary screen in NF54 nanoGlo assay, in single point, at 2uM, 72h; a lower Z score goes with more inhibition. The test is classed as functional, Erythrocyte. The conditions noted are these: timepoint 72 hour.
With `CN(CC(F)(F)F)C(=O)CNc1ncccn1`, the “% Inhibition” value amounted to 3% and the Z score is reported as -0.38.

As to `N#Cc1nccnc1O[C@H]1CCCN(C(=O)NCc2ccc(Cl)cc2)C1`, the “% Inhibition” value was -10% and the Z score came out at 1.77.

With `CCN1C[C@H](Nc2ncccc2C#N)[C@@H](OC)C1`, the “% Inhibition” value was -13% and the Z score was determined as 1.15.

Consider `CCCCN(CC)CCNC(=O)C1CCN(C2=NS(=O)(=O)C(c3ccc(OC)cc3)=C2C)CC1`, for which the “% Inhibition” value is 57% and the Z score is reported as -3.61.

On to `CN(Cc1ccc2ccn(C)c2c1)C[C@H]1CCCCO1`, for which the “% Inhibition” value is reported as -2% and the Z score is reported as 0.4.

Take `CN(CC(=O)NCc1ccco1)c1nnc(N2CCCC2=O)s1`: the “% Inhibition” value turned out to be 73% and the Z score is listed as -0.5.

On to `CCC1=Nc2ccccc2N=C(NC(=O)C(C)C)[C@H]1c1ccc(F)cc1`, for which the “% Inhibition” value is given as 64% and the Z score is on record as -2.85.

Regarding `CON1CCC(C(=O)NC2c3ccccc3CCC2C)CC1` (configuration not stated), the “% Inhibition” value is recorded as 0% and the Z score is -0.03.

Regarding `CC(C)C(=O)N[C@@H](N1CCCCCC1)C(Cl)(Cl)Cl`, the “% Inhibition” value came to -15% and the Z score was 2.02.

As for `COc1cc(F)c(C(C)NC2C[C@@H]3COC[C@H]23)cc1OC` (some centres not stated), the “% Inhibition” value is -1% and the Z score came to 0.15.

As for `CC(Nc1ccc(C#N)nc1)C1CCCOC1` (configuration not stated), the “% Inhibition” value is reported as 1% and the Z score amounted to -0.15.

With `CCc1ccccc1Nc1c2c(nc3ccccc13)CCCC2`, the “% Inhibition” value turned out to be 9% and the Z score was -1.19.

In the case of `O=S(=O)(c1cccnc1)N1CC[C@H](Oc2ccncc2Cl)C1`, the “% Inhibition” value is given as -6% and the Z score is recorded as 1.14.

Take `O=C(Cn1nnc2ccccc21)N(Cc1cccnc1)C1(C(=O)Nc2ccc(N3CCOCC3)cc2)CCCCC1`: the “% Inhibition” value is on record as 2% and the Z score is -0.25.

As for `CNS(=O)(=O)CC1CCCN1CC1CCC(C)O1` (configuration not stated), the “% Inhibition” value is reported as -5% and the Z score is reported as 0.75.

As for `CC(C)CN1CCCC1C(=O)N1CCO[C@H]2CCC[C@H]21` (some centres not stated), the “% Inhibition” value is reported as -5% and the Z score worked out at 0.92.

Turning to `COC[C@H]1CCCN1C[C@@H]1OC[C@H](NC(=O)c2ccc(C#N)cc2)[C@H]1O`, the “% Inhibition” value is given as 9% and the Z score stood at -1.07.

Regarding `COc1ccc(CCNc2nc(-c3ccc(OC)cc3)c3c(N)n(-c4ccc(OC)cc4)nc3n2)cc1`, the “% Inhibition” value is given as -13% and the Z score came to 2.28.

`O=C(CCN1C(=O)CCC1=O)Nc1cccc(S(=O)(=O)N2CCCCC2)c1`: the “% Inhibition” value is reported as -4% and the Z score is given as 0.89.

Take `C[C@@H]1CN(c2nc(C(F)F)nc3ccc(F)cc23)C[C@H](C)N1`: the “% Inhibition” value is listed as -4% and the Z score is recorded as 0.64.

Regarding `CC(=O)Nc1ccc2nc(N3CCC(C(=O)N4CCC(N5CCCCC5)CC4)CC3)cc(C)c2c1`, the “% Inhibition” value is 10% and the Z score came to -1.6.

On to `CCn1cc(-c2cc(O)cc(CC[C@H]3CCCCN3)c2)c(C)n1`, for which the “% Inhibition” value was 3% and the Z score was -0.45.

`N#Cc1c(CN2CCOCC2)cc(=O)n2c1[nH]c1ccccc12`: the “% Inhibition” value was 35% and the Z score was found to be -0.01.

As for `Cc1ccc(NC(=O)N2CC[C@H](N3CCN(C)CC3)[C@H](CCC(=O)O)C2)c(C)c1`, the “% Inhibition” value is 16% and the Z score came out at -2.12.

As to `C=C1C(C)(C)[C@@H]2CC[C@@]1(C(=O)N1CCn3c(C(N)=O)cnc3C1)C2`, the “% Inhibition” value is on record as -14% and the Z score was determined as 2.1.

Regarding `CC(CCO)C1(CNC(=O)NCC2CCCO2)CCC1` (configuration not stated), the “% Inhibition” value is recorded as -7% and the Z score is recorded as 1.25.

Take `c1ccc(C2(c3ccccc3)O[C@@H](c3cccnc3)Nc3ccccc32)cc1`: the “% Inhibition” value is -4% and the Z score was 0.54.

As for `Cc1ccsc1-c1noc([C@H]2CCc3nccn3C2)n1`, the “% Inhibition” value was -5% and the Z score was found to be 0.62.

Consider `C=C1C2CCC3(C4C[C@@H]5[C@@]6(C)CCC[C@]5(C3[C@H]2O)[C@@H]4N(CC)C6)[C@@H]1O` (some centres not stated), for which the “% Inhibition” value is given as 31% and the Z score was determined as -3.48.

As to `O=C(NCc1ccccc1)c1[nH]cnc1C(=O)N1CCCCC1`, the “% Inhibition” value is 11% and the Z score is -1.23.

With `CCCc1nc(CN2CCc3ccc(F)cc3C2)no1`, the “% Inhibition” value was -4% and the Z score was 0.53.

For the molecule `CC(NC(CC1CCC1)c1ccccc1)c1cn(C)nn1` (configuration not stated), the “% Inhibition” value is on record as 6% and the Z score is -0.82.

For `CC1CN(C(=O)CN(C)c2cnccn2)CC(C)O1` (configuration not stated), the “% Inhibition” value is on record as -5% and the Z score was determined as 0.83.

Take `CC1CC(C(=O)N[C@@H](C)c2cnccn2)CC(C)(C)C1` (some centres not stated): the “% Inhibition” value is 8% and the Z score is given as -0.99.

With `Cn1c(N)c(S(=O)(=O)N2CCN(c3ccccc3Cl)CC2)c(=O)n(C)c1=O`, the “% Inhibition” value is given as 59% and the Z score is reported as -11.06.

Turning to `CCn1ncc(C(CC(=O)c2ccccc2)CC(=O)c2ccccc2)c1C`, the “% Inhibition” value is recorded as -8% and the Z score was found to be 1.07.

Regarding `c1cc(-c2nc3ccccc3o2)cc(-c2nc3ccccc3o2)c1`, the “% Inhibition” value is -13% and the Z score is listed as 2.52.

For `CC(C)(C)CN(CC(=O)O)C(=O)Cc1ccccc1F`, the “% Inhibition” value is -9% and the Z score amounted to 1.82.

On to `Cc1cc(C)n2c(C(=O)NCCNS(=O)(=O)c3ccc(Cl)cc3)nnc2n1`, for which the “% Inhibition” value is on record as -9% and the Z score was 1.16.

Turning to `CC(C)=CC1C(C(=O)N(C)CC2COc3ccccc3O2)C1(C)C` (configuration not stated), the “% Inhibition” value is -4% and the Z score amounted to 0.45.

`O=C(Cn1nc(-n2cccn2)ccc1=O)NCc1ccco1`: the “% Inhibition” value is on record as -7% and the Z score is reported as 1.27.
